This is part of a sample that, as a whole, favours compounds with a hit. Of some 83,000 tested, about 20% had one in any assay.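 A percent growth of 40 corresponds to 60% growth inhibition; 0 means no net growth; -100 means all cells died. Active threshold: below 10.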 A number with no mark means an inactive call. The source made the active and inactive calls.

In the experiment the test system is MDA-MB-468 breast. Description: NCI-60 one-dose screen, 48 h (100 = growth as untreated, 0 = no growth, -100 = all killed). Particulars: 10 µM unless noted.
Take `COC(=O)[C@]12CC[C@@H](C)[C@H](C)[C@@H]1C1=CC[C@@H]3[C@@]4(C)C(C=O)=C[C@@](C)(COC(=O)/C=C/c5ccccc5)[C@@H]4[C@H](O)C[C@@]3(C)[C@]1(C)CC2`: the growth was 14.9%. For `S=c1[nH]ccn1-c1ccccc1Cl`, the growth is 103%.

For `COc1cccc(NC(=O)NCCNc2nccc(-c3c(-c4ccc(F)cc4)nc4sccn34)n2)c1`, the growth is 94.3%.

As to `COc1cc(-c2nn(-c3ccc(NC(=O)NCCCNC(=O)c4ccccc4)cc3)cc2-c2ccncc2)ccc1Cl`, the growth was 9.32% (active).

As to `Cc1c(Nc2nnc(SCC(=O)Nc3sc4c(c3C#N)CCCC4)s2)c(=O)n(-c2ccccc2)n1C`, the growth was 107%.

As for `Cc1c(C(=O)N[C@@H](Cc2ccccc2)C(=O)C(=O)NCc2ccc(F)cc2)[nH]c2ccccc2c1=O`, the growth was 94.5%.

Take `N/C(=N\c1nc2c(Cl)cccc2s1)C(Cl)(Cl)Cl`: the growth was 22.6%. As to `CN1CCN(CCCOc2ccc3ncnc(Nc4ccc(Oc5cccc(C(F)(F)F)c5)c(Cl)c4)c3c2)CC1`, the growth is -24.2% (active). With `CN1CCN(c2ccc(NC3=C(Cl)C(=O)c4ncccc4C3=O)cc2C(F)(F)F)CC1` the figure was -79.2% (active); with `COc1ccc(-c2csc(NC(=O)CSc3nc(C)c(-c4ccccc4)n3Nc3ccccc3)n2)cc1`, 91.3%; with `Nc1n[nH]c2ccc([C@@H]3Nc4ccc5[nH]ncc5c4[C@H]4C5C=CC(C5)[C@@H]34)cc12` (stereo not given in full), -12.2% (active). For `CCOC(=O)c1c(-c2ccc(Cl)cc2)c(C#N)c2c(C#N)c(N)nn2c1N`, the growth was 33.6%. Turning to `O=C(O)c1ccc2c(c1)nc(Nc1cccc(Cl)c1)c1ccncc12`, the growth was -36.1% (active). Consider `O=C(CCc1nc2sc3c(c2c(=O)[nH]1)CCC3)NCc1cn(-c2ccccc2)nc1-c1ccccc1`, for which the growth is 83.6%.

Regarding `O=c1[nH]c(-c2ccccc2)nc(CN2CCCCC2)c1O`, the growth is 111%. The value for `Fc1ccc(-c2cc3nc(C(Cl)Cl)nc(-c4ccc(Cl)cc4)n3n2)cc1` was -76.3% (active). As to `COc1cc([C@@H]2c3cc4c(cc3C(OC3O[C@@H]5COC(C)O[C@H]5[C@H](O)[C@H]3O)C3COC(=O)[C@@H]32)OCO4)cc(OC)c1O` (stereo not given in full), the growth is -31% (active). The value for `Cc1c(C(=O)Nc2nc3ccccc3[nH]2)cnn1-c1ccccn1` was 112%.

For `O=C(O)c1cccc2c1-c1ccc(Cl)cc1C2`, the growth was 108%.

On to `O=S(=O)(NCCCNc1cc(-c2cn(-c3ccccc3)nc2-c2cccc(O)c2)ccn1)c1cccc2ccccc12`, for which the growth is -18.4% (active). For `O=C1CC(c2cccc(-c3cccnc3)c2)=Nc2ccc(Br)cc2N1`, the growth is 10.5%. As to `CC(=O)Oc1ccc(C2=Cc3ccc(OC(C)=O)cc3OC2C)cc1` (stereo not given), the growth was 56.5%. In the case of `C=CCOc1cccc(/C=C/C(=O)c2sc(Nc3cccnc3)nc2C)c1`, the growth is 47.5%. Regarding `CCCCCc1ccc(S(=O)(=O)Nc2cc(-c3csc(NC(=O)CN4CCN(C)CC4)n3)ccc2OC)cc1`, the growth is 35.2%. Turning to `CCCC(C(=O)OCC)C(C)OC(=O)OCC` (stereo not given), the growth is 101%. With `COc1ccc(NCc2cn(-c3ccc(C(=O)O)cc3)nc2-c2ccc(C(=O)O)cc2)cc1C(F)(F)F` the figure was 98.6%; with `CC(C)(C)OC(=O)N1CCN(CCn2cc(C(F)(F)F)c3c(Cl)ncnc32)CC1`, 19.4%; with `CC[C@H](Nc1nc(N)nc(C2CC2)c1C#N)c1nc2cccc(NCc3ccc(C(=O)NO)cc3)c2c(=O)n1-c1ccccc1`, -23% (active). For `COc1cc(C=O)ccc1OC1OC(COC(C)=O)C(OC(C)=O)C(OC(C)=O)C1OC(C)=O` (stereo not given), the growth was 100%. With `CN1CCN(C2=C(Cl)C(=O)c3ccccc3C2=O)CC1`, the growth was 57%. For `O=C(Cn1cncn1)Nc1ccc(-c2nc3ccccc3s2)cc1`, the growth is -29.7% (active).

In the case of `CC(C)Sc1nc(NN)c(C#N)c(-c2ccccc2)n1`, the growth is 113%.

`COc1cccc(CNCCN2C(=O)c3ccc4c5c(ccc(c35)C2=O)C(=O)N(CCNCc2cccc(OC)c2)C4=O)c1`: the growth is 89.9%.

As to `N#Cc1c(N)nc2c(nnn2-c2cccc(C(F)(F)F)c2)c1N`, the growth was 76.4%. Consider `O=C1c2ccccc2NC(n2sc3ccccc3c2=O)N1c1ccccc1` (stereo not given), for which the growth is 106%. As for `Cc1cc(Cl)ccc1Nc1nc(C(F)(F)F)ccc1C(=O)NCC(=O)N/N=C/c1c(Cl)cccc1Cl`, the growth is 105%. With `COc1ccc(N/N=C/c2c(-c3ccc(S(C)(=O)=O)cc3)nc3ccccn23)cc1` the figure was 58.2%. In the case of `COc1ccc(S(=O)(=O)N(C)c2oc(-c3ccc(Cl)cc3)nc2C#N)cc1`, the growth was 32.1%. With `CCCCOc1nc2cc(Cl)ccc2cc1/C=C/c1cc(/C=C/c2cc3ccc(Cl)cc3nc2OCCCC)n(-c2ccccc2)n1` the figure was 92%; with `Cn1nc(-c2ccccc2)c2c(-c3ccccc3)onc2c1=O`, 15.1%.

Values taken from PubChem BioAssay (NCI).
